Assay results from PubChem BioAssay (NCATS).
Values joined by “and” are separate entries in the source; they are usually repeats but may differ in a detail not shown here. Equal entries are not always repeated. Inconclusive results are not listed. Where a structure was tested more than once in an assay, its records may differ in their call. Active and inactive are the calls of the source. Calls come from the whole dose curve; as a rule, active = well fitted curve in the direction sought with a large enough effect; inconclusive = small, poorly fitted or top-dose-only effect, or another doubt; inactive = no such curve, though single readings can be large; an effect the other way counts as inactive or inconclusive.

How the values were obtained:
MKL-1 = test: qHTS assay to identify novel small-molecules to repurpose for Merkel cell carcinoma treatment (AID 1296009); details: MCC and control cell lines, CellTiter-Glo viability, 72 h; series mostly up to 46 µM; note: nearly all actives have a fitted effect of over 60% in size; note: potency is the fitted concentration of half-maximal effect
Method in brief: (§1)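 Cell viability, measured as CellTiter-Glo luminescence, was normalized between DMSO and no-cell wells. The cells had been exposed to 8- or 11-point compound dilutions for 72 hr at 37 degree celsius.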

MKL-2 = test: as above; details: MCC and control cell lines, CellTiter-Glo viability, 72 h; series mostly up to 46 µM
Method in brief: as §1

NIH3T3 = test: as above; details: MCC and control cell lines, CellTiter-Glo viability, 72 h
Method in brief: as §1

UISO = test: as above; details: MCC and control cell lines, CellTiter-Glo viability, 72 h; series mostly up to 46 µM
Method in brief: as §1

WaGa = test: as above; details: MCC and control cell lines, CellTiter-Glo viability, 72 h; series mostly up to 46 µM
Method in brief: as §1

C33A = test: Primary qHTS to identify gynecologic anti-cancer compounds using libraries of approved drugs and bioactive compounds (AID 1345084); details: Gynecologic cancer cell panel viability, ATPlite luminescence, 48 h; series mostly up to 57.5 µM; note: nearly all actives have a fitted effect of over 55% in size
Method in brief: (§2)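 Five-point cytotoxicity, 48 h drug exposure at 37 C, 5% CO2, on cells seeded 16 h beforehand. ATP content read by ATPlite luminescence.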

CAOV3 = test: as above; details: Gynecologic cancer cell panel viability, ATPlite luminescence, 48 h; series mostly up to 57.5 µM
Method in brief: as §2

CASKI = test: as above; details: Gynecologic cancer cell panel viability, ATPlite luminescence, 48 h; series mostly up to 57.5 µM
Method in brief: as §2

Es-2 = test: as above; details: Gynecologic cancer cell panel viability, ATPlite luminescence, 48 h; series mostly up to 57.5 µM
Method in brief: as §2

HeLa = test: as above; details: Gynecologic cancer cell panel viability, ATPlite luminescence, 48 h; series mostly up to 57.5 µM
Method in brief: as §2

Hek293T = test: as above; details: Gynecologic cancer cell panel viability, ATPlite luminescence, 48 h, control line for the selectivity index; series mostly up to 57.5 µM
Method in brief: as §2

JEG-3 = test: as above; details: Gynecologic cancer cell panel viability, ATPlite luminescence, 48 h; series mostly up to 57.5 µM
Method in brief: as §2

OV90 = test: as above; details: Gynecologic cancer cell panel viability, ATPlite luminescence, 48 h; series mostly up to 57.5 µM
Method in brief: as §2

PA-1 = test: as above; details: Gynecologic cancer cell panel viability, ATPlite luminescence, 48 h; series mostly up to 57.5 µM
Method in brief: as §2

SKOV3 = test: as above; details: Gynecologic cancer cell panel viability, ATPlite luminescence, 48 h; series mostly up to 57.5 µM
Method in brief: as §2

Tov-21-G = test: as above; details: Gynecologic cancer cell panel viability, ATPlite luminescence, 48 h; series mostly up to 57.5 µM
Method in brief: as §2

Tov112D = test: as above; details: Gynecologic cancer cell panel viability, ATPlite luminescence, 48 h; series mostly up to 57.5 µM
Method in brief: as §2

astro = test: Drug repurposing screens with cells derived from glioblastoma tumor samples (AID 1345199); details: viability, ATP luminescence, 48 h; series mostly up to 45.9 µM; note: nearly all actives have a fitted effect of over 40% in size; note: potency is the fitted concentration of half-maximal effect
Method in brief: (§3)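 Primary testing used CD133+ neurospheres from four GBM patients, seven concentrations, 48 h exposure and ATP-based viability; confirmation added three slower-growing patient lines.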

[1] = as above; details: GBM patient neurospheres viability, ATP luminescence, 48 h
Method in brief: as §3

[2] = at 44.8 µM (top of the series) unless noted
[3] = at 45.9 µM (top of the series), tumour line B
[4] = at 45.9 µM (top of the series), tumour line D
[5] = at 46 µM (top of the series), tumour line A
[6] = at 46.1 µM (top of the series), tumour line C
% is set by controls: 0 for no effect and ±100 for the full control effect.

COCCCOc1ccnc(CS(=O)c2nc3ccccc3[nH]2)c1C (stereo not given)
active: Potency (astro) 22.4 µM
inactive: Potency (MKL-1) | Potency (MKL-2) | outcome (NIH3T3; [2]) | Potency (UISO) | Potency (WaGa) | Potency (C33A) | Potency (CAOV3) | Potency (CASKI) | Potency (Es-2) | Potency (HeLa) | Potency (Hek293T) | Potency (JEG-3) | Potency (OV90) | Potency (PA-1) | Potency (SKOV3) | Potency (Tov-21-G) | Potency (Tov112D)

CCOC(=O)C1=C(O)C(=O)N(Cc2ccccc2)C1
inactive: Potency (MKL-1) | Potency (MKL-2) | outcome (NIH3T3; [2]) | Potency (UISO) | Potency (WaGa)

CN(C)c1ccc(O)c2c1C[C@H]1C[C@H]3[C@H](N(C)C)C(=O)C(C(N)=O)=C(O)[C@@]3(O)C(=O)C1=C2O
inactive and 18.8 µM (active): Potency (WaGa)
inactive: Potency (MKL-1) | Potency (MKL-2) | outcome (NIH3T3; [2]) | Potency (UISO) | Potency (C33A) | Potency (CAOV3) | Potency (CASKI) | Potency (Es-2) | Potency (HeLa) | Potency (Hek293T) | Potency (JEG-3) | Potency (OV90) | Potency (PA-1) | Potency (SKOV3) | Potency (Tov-21-G) | Potency (Tov112D) | activity, negative = cell killing [1, 3] -8.81% and -14.2% and -8.47% | activity, negative = cell killing [1, 4] -14.6% and -28.5% and -14.2% | activity, negative = cell killing [1, 5] -27.3% and -18.4% | activity, negative = cell killing [1, 6] -26.9% and -29.7% | Potency (astro)

N[C@@H](Cc1cc(I)c(Oc2cc(I)c(O)c(I)c2)c(I)c1)C(=O)O
inactive: Potency (MKL-1) | Potency (MKL-2) | outcome (NIH3T3; [2]) | Potency (UISO) | Potency (WaGa) | Potency (C33A) | Potency (CASKI) | Potency (Es-2) | Potency (HeLa) | Potency (Hek293T) | Potency (JEG-3) | Potency (OV90) | Potency (PA-1) | Potency (SKOV3) | Potency (Tov-21-G) | Potency (Tov112D) | activity, negative = cell killing [1, 3] -5.58% | activity, negative = cell killing [1, 4] -1.99% | activity, negative = cell killing [1, 6] -6.06%

CC1=C(C)C(=O)C(C(CCCCCC(=O)O)c2ccccc2)=C(C)C1=O (stereo not given)
inactive: Potency (MKL-1) | outcome (NIH3T3; [2]) | Potency (UISO) | Potency (WaGa) | Potency (C33A) | Potency (CAOV3) | Potency (CASKI) | Potency (Es-2) | Potency (HeLa) | Potency (Hek293T) | Potency (JEG-3) | Potency (OV90) | Potency (PA-1) | Potency (SKOV3) | Potency (Tov-21-G) | Potency (Tov112D) | activity, negative = cell killing [1, 3] -10.7% | activity, negative = cell killing [1, 4] 17% | Potency (astro)
23.7 µM (active) and inactive: Potency (MKL-2)

CCCc1cc(=O)[nH]c(=S)[nH]1
inactive: Potency (MKL-1) | Potency (MKL-2) | outcome (NIH3T3; [2]) inactive; activator | Potency (UISO) | Potency (C33A) | Potency (CAOV3) | Potency (CASKI) | Potency (Es-2) | Potency (HeLa) | Potency (Hek293T) | Potency (JEG-3) | Potency (OV90) | Potency (PA-1) | Potency (Tov-21-G) | Potency (Tov112D) | activity, negative = cell killing [1, 3] -8.42% | activity, negative = cell killing [1, 4] -9.52% | activity, negative = cell killing [1, 6] -10.7% | Potency (astro)
inactive and 18.7 µM (active): Potency (WaGa)

CNC[C@H](O)c1ccc(O)c(O)c1
inactive: Potency (MKL-1) | Potency (MKL-2) | outcome (NIH3T3; at 17.4 µM (top of the series)) | outcome (NIH3T3; at 92 µM (top of the series)) | Potency (UISO) | Potency (WaGa) | Potency (C33A) | Potency (CASKI) | Potency (Es-2) | Potency (HeLa) | Potency (Hek293T) | Potency (JEG-3) | Potency (OV90) | Potency (PA-1) | Potency (SKOV3) | Potency (Tov-21-G) | Potency (Tov112D) | activity, negative = cell killing [1, 3] -6.05% | activity, negative = cell killing [1, 4] -9.08% | activity, negative = cell killing [1, 5] -12.1% | activity, negative = cell killing [1, 6] -9.48% | Potency (astro)

Cc1nc(-c2ccc(OCC(C)C)c(C#N)c2)sc1C(=O)O
inactive: Potency (MKL-1) | Potency (MKL-2) | outcome (NIH3T3; [2]) | Potency (UISO) | Potency (WaGa) | Potency (C33A)

O=C(O)c1cccnc1Nc1cccc(C(F)(F)F)c1
inactive: Potency (MKL-1) | Potency (MKL-2) | outcome (NIH3T3; [2]) | Potency (UISO) | Potency (WaGa) | Potency (C33A) | Potency (CASKI) | Potency (Es-2) | Potency (Hek293T) | Potency (JEG-3) | Potency (PA-1) | Potency (SKOV3) | Potency (Tov-21-G) | Potency (Tov112D) | activity, negative = cell killing [1, 3] -15.9% | activity, negative = cell killing [1, 4] -4.12%

CCN(CCO)CCCC(C)Nc1ccnc2cc(Cl)ccc12 (stereo not given)
active: Potency (MKL-1) 3.72 µM | Potency (WaGa) 2.35 µM
inactive: activity change, negative = cytotoxicity (MKL-1) 15.4% [at 4.84 µM] | Potency (MKL-2) | outcome (NIH3T3; [2]) inactive [at 4.96 µM] | Potency (UISO) | activity change, negative = cytotoxicity (WaGa) 15.3% [at 4.84 µM] | activity change, negative = cytotoxicity (C33A) 4.86% [at 6.55 µM] and 0.75% [at 6.55 µM] | activity change, negative = cytotoxicity (CASKI) 22.4% [at 6.55 µM] and 10.4% [at 6.55 µM] | activity change, negative = cytotoxicity (Es-2) -1.37% [at 6.55 µM] and -0.815% [at 6.55 µM] | activity change, negative = cytotoxicity (HeLa) 2.67% [at 6.55 µM] and -11.2% [at 6.55 µM] | activity change, negative = cytotoxicity (Hek293T) 9.38% [at 6.55 µM] and 2.44% [at 6.55 µM] | activity change, negative = cytotoxicity (JEG-3) -0.0768% [at 6.55 µM] and 4.75% [at 6.55 µM] | activity change, negative = cytotoxicity (OV90) -3.69% [at 6.55 µM] | activity change, negative = cytotoxicity (PA-1) 16.5% [at 6.55 µM] and 2.35% [at 6.55 µM] | activity change, negative = cytotoxicity (SKOV3) -2.72% [at 6.55 µM] and 0.445% [at 6.55 µM] | activity change, negative = cytotoxicity (Tov-21-G) 2.96% [at 6.55 µM] and -2.5% [at 6.55 µM] | activity change, negative = cytotoxicity (Tov112D) 10.4% [at 6.55 µM] and 2.64% [at 6.55 µM] | Potency (astro)

CCC1=C(C)CN(C(=O)NCCc2ccc(S(=O)(=O)NC(=O)NC3CCC(C)CC3)cc2)C1=O (stereo not given)
inactive: Potency (MKL-1) | Potency (MKL-2) | outcome (NIH3T3; [2]) | Potency (UISO) | Potency (WaGa) | Potency (C33A) | Potency (CASKI) | Potency (Es-2) | Potency (HeLa) | Potency (Hek293T) | Potency (JEG-3) | Potency (OV90) | Potency (PA-1) | Potency (Tov-21-G) | Potency (Tov112D) | activity, negative = cell killing [1, 3] 4.42% | activity, negative = cell killing [1, 4] -28.4% | activity, negative = cell killing [1, 6] -8.33% | Potency (astro)

NNc1nncc2ccccc12
inactive: Potency (MKL-1) | Potency (MKL-2) | outcome (NIH3T3; [2]) inactive [at 17.4 µM] | Potency (UISO) | Potency (WaGa) | Potency (C33A) | Potency (CASKI) | Potency (Es-2) | Potency (HeLa) | Potency (Hek293T) | Potency (JEG-3) | Potency (PA-1) | Potency (SKOV3) | Potency (Tov-21-G) | Potency (Tov112D) | activity, negative = cell killing ([1]; at 20 µM (top of the series), tumour line C) -13.5% | activity, negative = cell killing ([1]; at 21.2 µM (top of the series), tumour line B) -20% | activity, negative = cell killing ([1]; at 21.2 µM (top of the series), tumour line D) -12.5% | Potency (astro)
